High-throughput results as filed in PubChem.
Only some compounds are listed: those with a hit (about 19% of all), similar ones and a draw of the others.
DT40 TDP1 no CPT – qHTS for Inhibitors of human tyrosyl-DNA phosphodiesterase 1 (TDP1): qHTS in cells in absence of CPT. AID 686978, 2013. DT40 Tdp1-/- hTDP1 cells, no CPT, ATP luminescence, 48 h. Potency, µM (titrated, usually from 46.2 µM), most hits filed as inhibitors. 420,000 compounds, 15% hits; further: nearly all actives have a fitted effect of over 55% in size
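Luminescent ATP content (CellTiter-Glo) served as the growth readout. Knockout chicken DT40 cells expressing human TDP1 were exposed to compounds without camptothecin for a minimum 48 hr at 37 °C.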
TDP1 cell CPT – growth inhibition of DT40 Tdp1-/-;hTDP1 cells with camptothecin (screen for TDP1 inhibitors) | Potency, µM (series often up to 46.2 µM), usual class: inhibitors | AID 686979 | 420,000 compounds, 12% hits | chicken DT40 Tdp1-/-;hTDP1 cells + 20 nM CPT, ATP luminescence, 48 h; further: nearly all actives have a fitted effect of over 55% in size
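Chicken DT40 Tdp1-/- cells complemented with human TDP1, 400 cells/well, exposed to compounds plus 20 nM camptothecin for at least 48 h at 37 C; viability read as ATP content by CellTiter-Glo luminescence.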
TGFb SMAD3 inh – TGF-b pathway inhibition; Potency, µM (top dose mostly 46.1 µM), actives largely listed as inhibitors; AID 588855; 410,000 compounds, 1.2% hits; HepG2 CAGA-GFP TGF-b/SMAD3 reporter, GFP fluorescence, 18 h; TGF-beta stimulated, 500 pg/mL final; further: nearly all actives have a fitted effect of over 65% in size
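Read-out: total well GFP (ex488/em500-530) summed from mean per-cell fluorescence. Cells: HEPG2 CAGA-GFP, 1% FBS DMEM, 18 h at 37 degrees C with 500 pg/mL final TGF-beta. Unstimulated wells served as the full-inhibition control; stimulated DMSO wells = 0%.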
TDP1 inh – TDP1 (human) enzyme inhibition; Q9NUW8; recombinant TDP1, AlphaScreen DNA substrate cleavage; Potency, µM (highest dose often 130 µM), hits mostly inhibitors; 350,000 compounds, 0.28% hits; further: nearly all actives have a fitted effect of over 40% in size
Target sequence (Q9NUW8 whole entry, looked up): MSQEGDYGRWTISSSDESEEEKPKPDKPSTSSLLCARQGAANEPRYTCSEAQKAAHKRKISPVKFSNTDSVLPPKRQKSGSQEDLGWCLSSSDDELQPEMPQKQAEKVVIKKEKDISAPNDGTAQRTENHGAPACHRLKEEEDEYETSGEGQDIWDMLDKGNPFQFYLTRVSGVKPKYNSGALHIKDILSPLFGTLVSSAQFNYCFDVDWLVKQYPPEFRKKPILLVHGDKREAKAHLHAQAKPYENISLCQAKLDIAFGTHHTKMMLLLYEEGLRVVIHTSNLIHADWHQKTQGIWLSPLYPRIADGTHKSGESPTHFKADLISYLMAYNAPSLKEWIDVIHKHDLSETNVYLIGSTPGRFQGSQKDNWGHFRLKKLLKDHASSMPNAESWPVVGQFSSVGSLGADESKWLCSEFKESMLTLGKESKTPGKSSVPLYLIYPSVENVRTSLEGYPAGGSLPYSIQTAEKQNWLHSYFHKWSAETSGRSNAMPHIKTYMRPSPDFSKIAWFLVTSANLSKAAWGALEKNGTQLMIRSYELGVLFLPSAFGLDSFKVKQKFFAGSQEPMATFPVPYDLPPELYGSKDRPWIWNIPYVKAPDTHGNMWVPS
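Tdp1 1 nM final; 15 min RT w/ cpd; substrate 15 nM, 5 min; beads 10 ug/ml, 10 min; AlphaScreen read. Neg ctrl: no enzyme.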
HepG2 tox – HepG2 cytotoxicity, counter-screen for TGF-b inhibitors | Potency, µM (doses to about 46.1 µM), most hits filed as cytotoxic | 410,000 compounds, 0.76% hits | HepG2 CAGA-GFP viability, ATP luminescence, 18 h
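HepG2 CAGA-GFP cells (1000/well, DMEM with 1% FBS) received compound, then TGF-beta at 500 pg/mL final, and were incubated 18 hours at 37 degrees C. Viability was read by CellTiter-Glo luminescence. Media-only wells were set as complete cell-killing and DMSO as no toxicity.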
IL1B secr inh – inhibitors of inflammasome signaling (IL-1 beta secretion); THP-1 LPS/ATP IL-1B secretion, AlphaLISA, 16 h; hits give low values; activity change, % at 57.5 µM; 360,000 compounds, 4.7% hits; in the data active means activity change below about -50%; inconclusive means mostly about -30% to -49%
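THP-1 cells pretreated 1 hr with compounds (up to 57.5 uM final), then stimulated with LPS (250 ng/mL final) plus ATP (1.25 mM final); secreted IL-1B measured by AlphaLISA after 16 hr, decreased signal indicating inhibition.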
Numbers stand for hits; i = inactive; ? = inconclusive; nt = not tested or not shown; ! = not active in a repeat; [ ] = remark or other dose. Unless noted, the call rests on the fitted dose curve; in most records, active means well fitted curve in the direction sought with a large enough effect; inconclusive means small, poorly fitted or top-dose-only effect, or another doubt; inactive means no such curve, though single readings can be large; an effect the other way counts as inactive or inconclusive.

SMILES	DT40 TDP1 no CPT	TDP1 cell CPT	TGFb SMAD3 inh	TDP1 inh	HepG2 tox	IL1B secr inh
COc1cc(-c2nnc(SCC(=O)N3CCCc4ccccc43)o2)cc(OC)c1OC	23µM	?	i	i[12.3 µM]	i	nt
Cc1nc(NC(=O)c2ccccc2)sc1Cc1ccc2c(c1)OCO2	?	?	i	i	i	i
O=C(Nc1sc2c(c1C(=O)NCc1cccnc1)CCCC2)c1cc(=O)c2ccccc2o1	?	?	i	i	i	nt
Cc1c(/C(Cc2ccccc2)=N/O)c2ccccc2n1C	?	i	i	i	i	i
CCCc1cc(C(=O)N/N=C/c2ccc(C)o2)c2ccccc2n1	?	?	i	i	i	i
Cc1cccc2sc(NNC(=O)c3ccc(S(=O)(=O)N4CC(C)CC(C)C4)cc3)nc12 (centres undefined)	7.3µM	13µM	?	i	i	i
O=C(c1coc(=O)c(Br)c1)N1CCC(C(O)(c2ccccc2)c2ccccc2)CC1	1.8µM	0.65µM	i	i	i	i
COc1ccc(OC)c(NC(=O)CN2CCC(C(=O)c3ccc(C)cc3)CC2)c1	21µM	26µM	i	i	i	i
CC1(C(=O)NS(=O)(=O)C2CC2)CCN(C(=O)c2ccc3c(c2)OCO3)C1 (centres undefined)	i	i	i	nt	i	i
Cc1noc(C)c1-c1ccc(C(=O)Nc2ccccc2)c2occc12	?	26µM	i	nt	i	i
CC(C)C(NS(=O)(=O)c1ccc2c(c1)oc(=O)n2C)C(=O)N1CCN(c2cccc(Cl)c2)CC1 (centres undefined)	?	?	?	i	i	nt
Cc1ccc(CSc2nnc(-c3cccc(S(=O)(=O)N4CCOCC4)c3)n2C2CCCC2)cc1	12µM	15µM	?	i	i	-55
COC(=O)C1CC(c2ccccc2)N(c2ccccc2)O1 (centres undefined)	i	i	i	nt	i	i
CCOC(=O)c1cc(S(=O)(=O)Nc2cc(F)ccc2C)[nH]n1	i	i	i	i	i	nt
CCc1ccc(-n2c(=O)c3sc4ccccc4c3n(CC(=O)N(CC)Cc3ccccc3)c2=O)cc1	18.4µM	18.4µM	i	i	i	nt
CC(=O)Nc1ccc(/C=C/c2nc(-c3ccccc3O)n[nH]2)cc1	29.1µM	?	i	nt	i	i
COc1ccc(-c2cc(C(=O)OCC(=O)N(C)C3CCS(=O)(=O)C3)c3ccccc3n2)cc1OC (centres undefined)	?	?	i	i	i	-62.2
C/C(=N\NC(=O)c1ccc(N2CCCC2=O)cc1)c1ccc(O)cc1O	3.7µM	4.6µM	i	i	i	i
COc1ccc([C@H]2C[C@@H](n3cc(-c4ccc(F)cc4)nn3)[C@H](O)CN2C(=O)c2cccs2)cc1	?	?	i	nt	i	i
COc1ccccc1Nc1nc(-c2cccc([N+](=O)[O-])c2)nc2ccccc12	18µM	23µM	i	i	i	i
CCCCn1c(N)c(N(CC(C)C)C(=O)c2ccc(F)c(S(=O)(=O)N3CCOCC3)c2)c(=O)[nH]c1=O	i	i	i	nt	i	i
CCOc1ccc(Br)cc1S(=O)(=O)Nc1ccc(NC(=O)c2ccccc2F)cc1	16.4µM	?	?	i	i	i
CCOc1cc(-c2c(C#N)c(N)nc3c2CCCC3C)ccc1O (centres undefined)	?	9.2µM	?	i	i	i
CN(c1ccccc1)S(=O)(=O)c1ccc(C(=O)NCc2ccco2)cc1	16.4µM	?	i	i	i	i
CC(C)(C)OC(=O)[C@H](Cc1ccccc1)NC(=O)c1nc[nH]c1C(=O)N1CCN(C(=O)OC(C)(C)C)CC1	i	?	i	nt	i	i
SMILES	DT40 TDP1 no CPT	TDP1 cell CPT	TGFb SMAD3 inh	TDP1 inh	HepG2 tox	IL1B secr inh
CC(=O)c1sc2nsc(SCCN3CCCC3)c2c1N	?	26µM	i	i	i	-93
CC(C)CNc1ncnc2oc(-c3ccco3)c(-c3ccco3)c12	?	?	?	i	i	nt
O=c1c(CCc2ccccc2)nc2cnc(N3CCOCC3)nc2n1C[C@H]1CCCO1	i	?	nt	nt	nt	nt
CC1CCC/C(=C\Nc2ccc(O)cc2)C1=O (centres undefined)	?	21µM	i	i	i	?
CCOc1ccccc1C(=O)N[C@H](C(=O)OCc1cc(=O)oc2cc(C)ccc12)C(C)C	16µM	6.5µM	?	i	i	-55
CC(C)(C)Cc1c(-c2ccc(Br)cc2)nc2ccc(Br)cn12	?	?	16µM	nt	i	i
CCN(Cc1cnn(C)c1)C(=O)c1ccc(OC2CCN(S(=O)(=O)N(C)C)CC2)cc1	i	i	i	i	i	-68
Cc1c(C(=O)NCc2cccc(Cl)c2)sc2nc[nH]c(=O)c12	?	?	i	i	i	nt
COc1ccccc1CNS(=O)(=O)c1c(C(=O)N2CCCC2)c(C)n(C)c1C	i	i	i	i	i	i
c1ccc(-c2onc(-c3ccco3)c2-c2ccc3[nH]ccc3c2)cc1	?	7.94µM	14.1µM	nt	i	i
c1cc2cc(-c3c(-c4ccc5c(c4)OCO5)noc3-c3ccsc3)ccc2[nH]1	3.16µM!	?	?	nt	i	-57.2
O=C(c1c(F)c(F)c(F)c(F)c1F)N1CCN(Cc2ccc3c(c2)OCO3)CC1	i	i	i	nt	i	?
COc1cc(O)c2c(c1)C(=O)c1cc(C)cc(O)c1C2=O	i	i	nt	i	nt	nt
Cc1cccc(N2CCN(C(=O)c3ccc4c(c3)N(Cc3cccc(Cl)c3)C(=O)c3ccccc3S4(=O)=O)CC2)c1C	i	i	i	i	i	nt
CCOc1ccc(-c2nc3c(c(SCC(=O)N4CCCCC4)n2)Cc2cc(C)ccc2O3)cc1	?	?	i	i	i	nt
COc1ccc(NC(=O)c2cc(S(=O)(=O)N3CCCC3)c[nH]2)cc1	i	i	?	nt	2.5µM	i
CC1CCN(C(=O)COC(=O)Cn2cnc3ccccc32)CC1	i	i	i	i	i	i
Cn1c(=O)c2c(SCC(=O)N3CCc4ccccc43)nc(-c3cccc(F)c3)nc2n(C)c1=O	i	i	i	i	i	nt
Cc1ccc(-n2nnc3c(SCC(=O)NCC4CCCO4)ncnc32)cc1 (centres undefined)	12µM	21µM	i	i	i	-56
